The sample as a whole holds a higher share of hits than the screen did.
12-LOX inh: blocks human arachidonate 12S-lipoxygenase. P18054. purified 12hLO, xylenol orange hydroperoxide absorbance. Potency, µM (series often up to 108 µM), inactives show at the top dose activity change, negative = inhibition, actives largely listed as inhibitors. 580,000 compounds, 1.1% hits. AID 1671190; also: potency is read from the fitted curve at half-maximal effect
Target sequence (P18054 whole entry, looked up): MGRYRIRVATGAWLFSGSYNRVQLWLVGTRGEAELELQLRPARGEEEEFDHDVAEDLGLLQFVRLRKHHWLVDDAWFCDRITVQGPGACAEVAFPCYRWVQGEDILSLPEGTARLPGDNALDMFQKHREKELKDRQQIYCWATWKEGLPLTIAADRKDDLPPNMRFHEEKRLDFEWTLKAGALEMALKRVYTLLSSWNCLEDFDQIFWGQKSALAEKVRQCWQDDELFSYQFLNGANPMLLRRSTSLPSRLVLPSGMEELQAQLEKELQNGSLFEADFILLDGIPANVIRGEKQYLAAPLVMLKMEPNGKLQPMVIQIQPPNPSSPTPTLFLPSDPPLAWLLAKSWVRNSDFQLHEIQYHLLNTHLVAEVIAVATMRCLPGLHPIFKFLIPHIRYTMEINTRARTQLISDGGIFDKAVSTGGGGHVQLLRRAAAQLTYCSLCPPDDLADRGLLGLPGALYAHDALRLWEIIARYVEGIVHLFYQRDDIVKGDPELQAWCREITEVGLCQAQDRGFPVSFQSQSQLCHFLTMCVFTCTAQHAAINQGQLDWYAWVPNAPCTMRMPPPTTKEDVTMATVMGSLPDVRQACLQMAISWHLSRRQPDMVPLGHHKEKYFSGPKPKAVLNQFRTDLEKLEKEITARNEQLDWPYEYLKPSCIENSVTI
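Purified human 12hLO (150 nM final) in 25 mM Hepes, 0.01% Triton X-100, pH 7.0 was preincubated 15 min at room temperature with compound. Then 40 uM arachidonic acid was added, 30 min. Hydroperoxide was read by Fe-XO absorbance ratio 573/405 nm.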
HT1080NT lethal: kills 2HG-producing HT-1080-NT fibrosarcoma cells; HT-1080-NT fibrosarcoma viability, CellTiter-Glo ATP luminescence, 48 h; Potency, µM (doses to about 46.1 µM), for inactives: at the highest dose activity, negative = less viability, usual class: cytotoxic; 360,000 compounds, 1.6% hits; AID 686970;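 also: NT is the 2HG producing partner of a matched IDH1 knockdown line; potency is read from the fitted curve at half-maximal effect; 0% = DMSO-treated cells and -100% = media-only wells without cells; nearly all actives have a fitted effect of over 55% in size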
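HT-1080-NT fibrosarcoma cells (2HG-overproducing), 750 cells/well in RPMI with 5% FBS, dosed after 2 h and incubated 48 h at 37C. CellTiter-Glo luminescence normalized to DMSO and no-cell wells; concentration-response curves fitted and classed.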
IL-1B inflam inh: inflammasome signaling inhibition, IL-1 beta readout. THP-1 LPS/ATP IL-1B secretion, AlphaLISA, 16 h; active compounds read low. activity change, % at 57.5 µM. 360,000 compounds, 4.7% hits; in the data active = activity change below about -50%; inconclusive = mostly about -30% to -49%
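Secreted IL-1B measured by AlphaLISA bead assay after 16 h compound exposure of THP-1 cells; compounds (final up to 57.5 uM) added 1 h before LPS (250 ng/mL) and ATP (1.25 mM) stimulation; lower signal means less secretion.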
DT40 TDP1 CPT: growth inhibition of DT40 Tdp1-/-;hTDP1 cells with camptothecin (screen for TDP1 inhibitors); 420,000 compounds, 12% hits; Potency, µM (top dose mostly 46.2 µM), for inactives: top-dose activity change, negative = growth inhibition, hits mostly inhibitors; AID 686979; chicken DT40 Tdp1-/-;hTDP1 cells + 20 nM CPT, ATP luminescence, 48 h; also: potency is read from the fitted curve at half-maximal effect; nearly all actives have a fitted effect of over 55% in size
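Chicken DT40 Tdp1-/- cells stably complemented with human TDP1 were seeded at 400 cells/well in medium containing 20 nM camptothecin, exposed to pin-transferred compounds, and grown at 37 °C for at least 48 hr. Viability was read as ATP luminescence.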
TDP1 cell noCPT: qHTS for Inhibitors of human tyrosyl-DNA phosphodiesterase 1 (TDP1): qHTS in cells in absence of CPT. DT40 Tdp1-/- hTDP1 cells, no CPT, ATP luminescence, 48 h. Potency, µM (series often up to 46.2 µM), for the others: top-dose activity change, negative = growth inhibition, most hits filed as inhibitors. 420,000 compounds, 15% hits. AID 686978, 2013; also: potency is read from the fitted curve at half-maximal effect; nearly all actives have a fitted effect of over 55% in size
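Compound effects on proliferation are scored in DT40 Tdp1-/-;hTDP1 cells in the absence of CPT. ATP levels (CellTiter-Glo luminescence) are recorded after a ≥48 hr, 37 °C incubation.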
HT1080 IDH1KD tx: kills HT-1080 cells with IDH1 knockdown. Potency, µM (series often up to 46.1 µM), inactives show top-dose activity, negative = toxicity, actives largely listed as cytotoxic. 360,000 compounds, 2% hits. HT-1080 IDH1 knockdown viability, ATP luminescence, 48 h;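 also: potency is read from the fitted curve at half-maximal effect; 0% = DMSO wells and -100% = cell-free medium wells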
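Assay cells: HT-1080 with IDH1 knockdown, 750 per well, RPMI/5% FBS. Exposure: 48 h at 37 °C following 2 h pre-incubation. Read: CellTiter-Glo luminescence; fitted concentration-response, curve class assigned.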
Numbers without * were called inactive; ? = inconclusive; . = no result shown; [ ] = dose if it differs, or a comment. Unless noted, calls follow the shape of the dose curve; as a rule, active = well fitted curve in the direction sought with a large enough effect; inconclusive = small, poorly fitted or top-dose-only effect, or another doubt; inactive = no such curve, though single readings can be large; an effect the other way counts as inactive or inconclusive. Unless noted, % is scaled to controls: 0 for no effect and ±100 for the full control effect.

SMILES	12-LOX inh	HT1080NT lethal	IL-1B inflam inh	DT40 TDP1 CPT	TDP1 cell noCPT	HT1080 IDH1KD tx
CCOc1nc2ccccc2cc1C=O	2.5%	-15.0%	55.4	2.31µM*	2.59µM*	-28.8%
COc1cccc(CNC(=O)Nc2cccs2)c1	?	-4.0%	-1.5	7.31µM*	?	-5.2%
O=c1c(Cl)c(Cl)cnn1Cc1ccccc1Cl	-20.2%	?	-99.8*	2.59µM*	1.03µM*	18.4µM*
COc1cc(=O)n2c(c1C(=O)Nc1ccc(Cl)cc1C)CCCC2	8.9%	.	.	.	.	.
COc1cccc(CNCCSc2nnnn2C)c1OCc1ccc(Cl)cc1Cl	?	.	.	16.4µM*	23.1µM*	.
Cc1ccc(NC(=S)NNC(=O)CSc2nc3ccccc3c(=O)n2-c2ccc(C)cc2)cc1	?	-7.3%	11.0	-29.2%	16.4µM*	-7.1%
COc1ccc(C(=O)Nc2ccccc2N2CCOCC2)cc1Br	-27.1%	11.4%	-20.1	?	?	7.0%
CCN(CC)CCn1c2c(c(SCC(=O)Nc3ccc(F)c(F)c3)nc1=O)CCC2	-21.1%	-3.6%	-65.9*	-6.0%	6.7%	-1.2%
CN(CC1CCOCC1)C(=O)c1cccs1	26.9%	.	.	.	.	.
O=C(c1ccc(Br)cc1)c1ccccc1C(=O)N1CCN(C(=O)C2CC2)CC1	1.4%	.	.	.	.	.
CSc1cc(-c2ccc(Cl)cc2)n(Cc2ccccc2)c(=O)c1C#N	-2.5%	4.8%	4.4	?	14.6µM*	6.3%
CCCCCCC(=O)Nc1nc(C)c(-c2csc(Nc3ccccc3OC)n2)s1	?	-5.7%	-0.7	?	20.6µM*	-14.4%
O=[N+]([O-])c1ccc(CN2CCN(Cc3c[nH]c4ccccc34)CC2)cc1	?	-29.7%	-68.9*	?	?	?
CN(C(=O)c1ccc(C(F)(F)F)cc1)C1CCOc2ccccc21 (stereo unspecified)	-10.7%[176 µM]	.	.	.	.	.
O=C(CCS(=O)(=O)Cc1ccc(Cl)cc1)NCCCN1CCN(c2ccccc2F)CC1	11.1%	?	?	11.2µM*	?	?
CCc1nc2c(OCCOc3ccc(F)cc3)cccn2c1N(C)C(=O)c1ccco1	-10.9%	-17.2%	?	20.6µM*	16.4µM*	-17.5%
CCOc1ccc(Cl)cc1/C=C(\C#N)c1nc2cc(C)c(C)cc2[nH]1	0.4%	.	.	.	.	.
COc1cccc(CC(=O)N2CCCN(C(=O)C3CC3)c3ccccc32)c1	-7.6%	.	.	.	.	.
Cc1ccccc1CNC(=O)c1ccc(Cl)c([N+](=O)[O-])c1	13.3%	1.4%	.	?	?	2.5%
CCOc1ccc(C(C)C)cc1S(=O)(=O)Nc1cccc(-c2ccc(N3CCOCC3)nn2)c1	-4.8%	.	.	?	14.6µM*	.
CC(NC(=O)Cc1ccc(N(Cc2cccc(F)c2)C(=O)c2ccco2)cc1)c1ccccc1 (stereo unspecified)	-0.5%	.	.	.	.	.
COc1ccccc1N(CC(=O)Nc1ccc2c(c1)OCO2)S(=O)(=O)c1ccccc1	?	-8.0%	7.5	?	13µM*	-7.0%
O=S1(=O)N=CN(Cc2c(F)cccc2Cl)c2cc(C(F)(F)F)ccc21	-25.1%	.	.	.	.	.
COc1ccc(NC(=O)Cn2c(=O)n(Cc3ccccc3Cl)c(=O)c3cc(OC)c(OC)cc32)cc1OC	-11.4%	.	.	3.26µM*	-25.4%	.
Clc1cccc(Cl)c1/C=C/c1nc2ccccc2[nH]1	.	?	-25.8	?	16.4µM*	?
SMILES	12-LOX inh	HT1080NT lethal	IL-1B inflam inh	DT40 TDP1 CPT	TDP1 cell noCPT	HT1080 IDH1KD tx
O=C(CSc1ncnc2ccccc12)c1ccco1	.	-3.5%	-10.5	?	20.6µM*	-1.5%
CCN(Cc1ccccc1)C(=O)c1nn(-c2ccc(OC)cc2)c(=O)c2c1c1ccccc1n2C	-14.8%	-3.3%	-0.4	11.6µM*	23.1µM*	2.0%
CCc1ccc(C(=O)Cn2ncc(Cl)c(Cl)c2=O)cc1	285.8%	14.6µM*	-115.6*	3.66µM*	2.91µM*	?
CC(C)c1noc([C@@H]2C[C@H]3C(=O)NCCCCCCN(C(=O)COc4ccccc4)[C@H]3C2)n1	-2.4%	.	.	.	.	.
O=[N+]([O-])c1ccc(COc2ccc(-c3[nH]ncc3-c3ccc(Cl)cc3)c(O)c2)cc1	-22.9%	?	-92.1*	?	23.1µM*	23.1µM*
Cc1ccc(C)c(NC(C)C(=O)Nc2sccc2C#N)c1 (stereo unspecified)	12.6%	.	.	.	.	.
C/C(=N/NC(=O)CC#N)c1ccc(C)cc1C	8.1%	.	.	.	.	.
COC(=O)C1=C(C)N(C)C(C)=C(C(=O)OC)C1c1cccc(C(F)(F)F)c1	10.1%	.	.	.	.	.
COCCCn1c(-c2ccc(O)c(OC)c2)nc2c1c(=O)[nH]c(=O)n2CC(C)C	-23.3%	.	.	.	.	.
CCCN(CC1CCOC1)S(=O)(=O)c1ccc(OC)cc1 (stereo unspecified)	12.2%	.	.	.	.	.
CC1CCN(c2ccc(NC(=S)NC(=O)c3ccco3)cc2)CC1	-14.8%	-3.9%	-13.5	-20.6%	?	-17.2%
COC(=O)[C@]12CCCCC=C1N(Cc1ccccc1)C(=O)[C@H](CC(=O)NCC13CC4CC(CC(C4)C1)C3)C2	?	?	-24.1	18.4µM*	?	?
COc1cc2c(c(OC)c1OC)-c1ccc(NC(=O)c3ccccc3)c(=O)cc1[C@@H](NC(C)=O)CC2	-17.0%	0.1%	4.2	3.3%	-9.0%	0.0%
CCC(C)n1c(SCc2c(F)cccc2Cl)nc2ccsc2c1=O (stereo unspecified)	-5.2%	.	.	4.11µM*	5.8µM*	.
CCN(CC)S(=O)(=O)c1ccc(N2CCN(C)CC2)c(NC(=O)Nc2ccc(C)cc2)c1	?	8.2µM*	.	?	?	20.6µM*
CC1CCCCN1C(=O)CSc1nc2ccsc2c(=O)n1-c1cc(F)cc(F)c1 (stereo unspecified)	2.2%	.	.	.	.	.
COc1ccc(C(=O)CCN2CCN(c3ccc(OC)cc3)CC2)cc1	11.8%	?	-100.8*	2.06µM*	2.06µM*	?
CS(=O)(=O)N(Cc1ccccc1)c1ccccc1C(=O)Nc1ccccc1C(=O)NCc1ccco1	9.1%	-0.4%[9.24 µM]	6.8	-13.8%	-28.1%	-4.7%
CC(=O)c1ccc(NC(=O)CSc2cn(CC(=O)N3CCCCC3)c3ccccc23)cc1	-9.9%	.	.	?	20.6µM*	.

Assay outcomes deposited in PubChem BioAssay by National Center for Advancing Translational Sciences (NCATS).
